The source of these data is PubChem BioAssay.

The nature of the assay: MRP1 drug-resistance reversers in H69AR cells – cell-based, doxorubicin co-treatment, pilot screen (AID 601). To be noted: H69AR cells + 2 uM doxorubicin, CellTiter-Glo, 72 h; measured here: viability with 2 uM doxorubicin; at 10 µM; stronger effect = lower value. Background: In ATP-based viability assays light output follows the ATP content of the culture.
A word on the viability: it is a read-out of living cells in per cent, often relative to untreated cells. For the compound `C=C(c1cccc2ccccc12)P(=O)(O)O`, the viability amounted to 86.5%.

With `COc1cc(NC(=O)c2cc(CC(C)C)on2)c(OC)cc1Cl`, the viability is 92.2%.

On to `COc1ccccc1-n1c(SCC(N)=O)nnc1-c1ccccc1`, for which the viability turned out to be 87.8%.

`Cc1coc2cc3oc(=O)c4c(c3cc12)CCC4`: the viability is 97.2%.

With `COc1ccc(NC(=O)CN2CCN(S(=O)(=O)c3ccc(Cl)cc3)CC2)cc1`, the viability was 93.1%.

On to `COc1cc(-c2nc(S(=O)(=O)c3ccccc3)c(N3CCOCC3)o2)cc(OC)c1OC`, for which the viability was determined as 72.2%.

Take `CCC(C)(C)NC(=O)C(OC(=O)c1ccco1)c1ccccc1OC` (stereo not drawn): the viability was found to be 87.2%.

`COc1ccc(-n2nnc3c(=O)n(C/C=C/c4ccccc4)cnc32)cc1`: the viability worked out at 77.1%.

As for `Cc1ccc(S(=O)(=O)N2CCOCC2)cc1C(=O)Nc1ccccn1`, the viability came to 86.1%.

As to `CCOc1ccccc1NC(=O)NC1CCN(CC(=O)Nc2ccc3c(c2)OCCO3)CC1`, the viability stood at 94.3%.

On to `O=C(CCNS(=O)(=O)c1ccc(Cl)cc1)NCc1ccccn1`, for which the viability was determined as 96.7%.

As to `COCCNC(=O)CSc1nc(-c2ccc(OC)c(OC)c2)cc(C(F)(F)F)n1`, the viability amounted to 100%.

As for `CCOc1ccc2ccccc2c1/C=N/n1cncn1`, the viability is 103%.

As to `CCOC(=O)C1CCCN(C(=O)c2cc(=O)c3ccccc3o2)C1` (stereo not drawn), the viability is 102%.

As for `COc1ccc(CN(C(=O)c2oc3ccccc3c2C)C2CCS(=O)(=O)C2)cc1` (stereo not drawn), the viability came out at 81.7%.

In the case of `COC(=O)CCc1c(C)c(C#N)c2nc3ccccc3n2c1N1CCCC1`, the viability was found to be 27.7%.

Turning to `COC(=O)c1ccccc1NC(=O)c1noc2c1CCC2`, the viability stood at 79.4%.

For the compound `Cc1ccc(S(=O)(=O)NCC(=O)N(CC(=O)NC2CCCCC2)Cc2ccco2)cc1`, the viability came out at 91.3%.
